In PubChem BioAssay AID1578 (Sanford-Burnham Center for Chemical Genomics, 2009):
Values joined by “and” are separate entries in the source; they are usually repeats but may differ in a detail not shown here. Equal values may be shown once. The campaign covered roughly 290,000 compounds. About 3,000 (1%) were called active. No stated cut-off is given here; in the data, active means inhibition mostly above about 36% (no sharp cut-off); inactive means mostly below about 34%. The full list was thinned out, with actives kept by preference.

test: NOD1 signaling inhibitors, primary screen, cell-based, luminescence, uHTS (AID 1578); conditions: NOD1-driven NF-kB luciferase reporter cells, at 4 µM, active compounds read high;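 further: HEK-293T reporter cells stimulated with the NOD1 agonist gamma-tri-DAP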

Compound | inhibition
Clc1ccc(-n2nnc(-c3cccnc3)n2)cc1Cl | -12.2% (inactive)
CC(=O)C(=Cc1ccc(C(=O)O)cc1)C(C)=O | -17.7% (inactive)
COc1ccc(O)c(/C=N/NC(=S)Nc2cccc(S(=O)(=O)N(C)C)c2)c1 | -37% (inactive)
COc1ccc(Cl)cc1NC(=O)CN1C(=O)CSC1=O | -3.2% (inactive)
COc1cc(-c2nc(-c3ccccn3)no2)cc(OC)c1OC | -30.9% (inactive)
O=C(/C=C/c1cccc([N+](=O)[O-])c1)Nc1ccccc1N1CCOCC1 | -27.5% (inactive)
COCc1c(C(=O)OCC(=O)c2c(N)n(CC(C)C)c(=O)n(C)c2=O)oc2ccccc12 | 32% (inactive)
COc1ccc(C=O)cc1OC(=O)N1CCOCC1 | -9.3% (inactive)
O=c1nc(SCc2ccccc2Cl)nc(-c2ccc(Cl)cc2)[nH]1 | 57.8% (active)
C[C@@H]1C[C@@H]2OC(=O)[C@]3(C)[C@H]2[C@@H](OC3(C)O)[C@]2(C)C(=O)C=C[C@H]12 (stereo partly specified) | -7.5% (inactive)
COc1ccc(N(Cc2ccccc2)N=O)cc1 | -31.8% (inactive)
CC(=O)Nc1ccc(N=Cc2c(O)ccc3ccccc23)cc1 | -20% (inactive)
Cc1[nH]nc(SCC(=O)Nc2cccc(O)c2)c1[N+](=O)[O-] | -37.4% (inactive)
Cc1nc(C)c(-c2csc(Nc3ccc(F)cc3)n2)s1 | 44.7% (active)
CCCCNC(=S)N(C)/N=C/c1ccc(F)cc1 | 100% (active)
CCOC(=O)c1sc(N(Cc2ccccc2)C(=O)COC(=O)c2ccccc2O)nc1C | -48% (inactive)
C=C1CCC[C@]2(C)C[C@H]3OC(=O)C(CN4CCCCC4CO)[C@H]3CC12 (stereo partly specified) | 80.3% (active)
CN(C)CCNC(=O)c1c(CSc2ccccc2)noc1C(=O)NCc1ccccc1 | -3.7% (inactive)
CC(C)Cc1ccc(C(C)C(=O)O)cc1 (stereo unspecified) | -13.2% (inactive)
Cc1ccc(NC(=O)CSc2nc(N)c3c4c(sc3n2)CSC(C)(C)C4)cc1 | 22.5% (inactive)
CN1C(CC(=O)Nc2ccc(Cl)cc2Cl)c2ccccc2CC1(C)C (stereo unspecified) | 2.4% (inactive)
Cc1ccc2c(c1)Oc1ccc([N+](=O)[O-])cc1C(=O)N2 | -16.6% (inactive)
NC(=O)c1ccccc1NC(=O)Cc1cccs1 | -10.4% (inactive)
COc1ncnc2c1oc1nc(C(C)C)c3c(c12)CC(C)(C)OC3 | -12.3% (inactive)

Compound | inhibition
O=C(CN1CCSc2ccccc21)NCCCc1ccccc1 | -29.8% (inactive)
CC(C)(C)OC(=O)Nc1ncnc2c1ncn2C1OC(CO)C2OC(C)(C)OC21 (stereo unspecified) | 1.4% (inactive)
Cc1cc(OCCCn2ccnc2)cc(C)c1Cl | 7.6% (inactive)
COc1nc(N/N=C/c2ccc(C)cc2)nc(N2CCCCC2)n1 | -27.3% (inactive)
COc1cc2c3nnc(-c4ccc(F)cc4)c-3cn(Cc3ccc(C)cc3)c2cc1OC | -31.5% (inactive)
OCCN1CCN(CC(O)COCCOc2ccc(Br)cc2)CC1 (stereo unspecified) | 62.2% (active)
Cc1nn(C)c(Oc2ccccc2)c1CCNS(=O)(=O)c1ccccc1 | 14.8% (inactive)
COc1ccc(C(=O)/C=C/C(=O)N(CC(=O)NC2CCCCC2)Cc2ccccc2)c(O)c1 | 26% (inactive)
O=C(c1ccc(Cl)c([N+](=O)[O-])c1)N1CCN(c2ccccn2)CC1 | -1.9% (inactive)
N#CC1=C(SCC(=O)NC2CC2)NC(=O)C(C#N)C12CCCCC2 (stereo unspecified) | 15.7% (inactive)
CC1=Cc2ccccc2C(C#N)N1C(=O)c1ccccc1 (stereo unspecified) | 31.4% (inactive)
O=C(CSc1ccccc1)NC1=NCCS1 | -5.2% (inactive)
CCOC(=O)N1CCN(C(=O)c2ccc(Cn3c(=S)[nH]c4cc(C(=O)OC)ccc4c3=O)cc2)CC1 | -11% (inactive)
COc1cc(NC(=O)Cn2ncc(Cl)c(Cl)c2=O)c(C)cc1[N+](=O)[O-] | 91.3% (active)
Cc1cnc(C(=O)Nc2ccc(C(=O)N(C)C3CCCCC3)cc2)cn1 | -6.2% (inactive)
CN1C2CCC1/C(=C\c1ccc(F)cc1)C(=O)/C2=C/c1ccc(F)cc1 | 77.7% (active)
COc1ccc(CCNC(=O)CCn2c(SCC#N)nc3ccccc3c2=O)cc1OC | 10.3% (inactive)
CC(C)(C)Nc1c([N+](=O)[O-])c(=O)sc2ccccc12 | -30.9% (inactive)
Cc1ccccc1CC(=O)N1CCCC(CCC(=O)N2CCN(c3ccccn3)CC2)C1 (stereo unspecified) | -12.6% (inactive)
CC(C)C(=O)NC(NC(=S)Nc1ccc(S(N)(=O)=O)cc1)C(Cl)(Cl)Cl (stereo unspecified) | -3.2% (inactive)
N#CCCn1c(SCC(=O)NCc2ccco2)nc2ccccc21 | -13.3% (inactive)
C=CCn1cnc2c(nnn2-c2ccc(C)c(C)c2)c1=O | -34.3% (inactive)
CCOc1ccc(NC(=O)Nc2cc(OCC(F)(F)F)cc(OCC(F)(F)F)c2)cc1 | -32.9% (inactive)
CCN(CC)S(=O)(=O)N1CCC(C(=O)NCc2ccco2)CC1 | 22% (inactive)

Compound | inhibition
CCC1Oc2ccc(C)cc2N(CC(=O)NCCN2CCOCC2)C1=O (stereo unspecified) | -21% (inactive)
COC(=O)N[C@H](CC(C)=O)c1cccc(C(F)(F)F)c1 | -18.1% (inactive)
CC(C)C[C@H](N)c1nnc(SCc2ccc(Cl)cc2)o1 | 20.5% (active)
CN1/C(=C\C(=S)NC(=O)c2ccccc2Cl)C(C)(C)c2ccccc21 | -48.3% (inactive)
CN(C)c1ccc(/C=N/Nc2cccc(C(=O)O)c2)cc1 | 72.1% (active)
CCN1CCN(C(=O)Cn2nc(C)c3sc4ccccc4c3c2=O)CC1 | -12.8% (inactive)
O=C(NNC(=O)C12CC3CC(CC(C3)C1)C2)c1ccccn1 | 102% (active)
COc1cccc(C(=O)NCCCNC(=O)c2ccco2)c1 | 9.1% (inactive)
COc1ccc(N2CCN(C(c3ccccc3OC)c3nnnn3C3CCCC3)CC2)cc1 (stereo unspecified) | -19.3% (inactive)
CC(C)n1c(=O)n(CC(=O)NCC2CCCO2)c(=O)c2c3c(sc21)COC(C)(C)C3 (stereo unspecified) | -14% (inactive)
O=S(=O)(NCc1nc2ccccc2[nH]1)c1ccccc1 | -21.9% (inactive)
COC(=O)C1=C(C(=O)OC)[C@@H]2N(C)c3ccccc3[C@@]23C[C@@H](CO)N(C(=O)NCCBr)C3=N1 | -2.6% (inactive)
Cc1ccc(OCCCC(=O)NCc2ccco2)c(C)c1 | -28.1% (inactive)
CCC(=O)Nc1nc2nc(C)cc(=O)n2[nH]1 | 57.1% (active)
COc1cc(/C=C(\NC(C)=O)C(=O)NC(C)(C)CC(C)(C)C)ccc1OC(C)=O | -17.3% (inactive)
N#CCSc1nc2c(sc(=S)n2Cc2ccco2)c(=O)n1-c1ccc(F)cc1 | 66.5% (active)
NC(=O)NC(=O)CSc1ccccc1 | -37.5% (inactive)
CC(C)(C)c1ccc(Oc2ccc(N)cn2)cc1 | 65.9% (active)
CSc1ccccc1OCc1cc(C(=O)N2CCC(Oc3cccnc3)CC2)no1 | -30.2% (inactive)
O=C(NCc1ccncc1)c1ccc(Oc2ccccc2)cc1 | 18.9% (inactive)
COc1ccccc1-n1cc(-c2ccc(Br)cc2)[nH]c1=S | -0.3% (inactive)
COc1ccc(C(=O)C2CCCN(Cc3cc(C)c(O)c(C)c3)C2)c(OC)c1 (stereo unspecified) | 110% (active)
CN(C)CCN(C(=O)c1ccc(N2C(=O)CCC2=O)cc1)c1nc2cc3c(cc2s1)OCO3 | -20.4% (inactive)
O=C(Nc1ccc(Cl)cc1)Nc1nnc(-c2ccncc2)s1 | 67.3% (inactive)

Compound | inhibition
COc1ccc(C(=O)N2CCC(C(=O)Nc3ccc4c(c3)OCCO4)CC2)cc1 | -5.6% (inactive)
COc1ccc(N(C(=O)c2ccco2)C(C(=O)NC2CCCC2)c2cccs2)cc1OC (stereo unspecified) | 2.7% (inactive)
O=C(Nc1ccc(N2CCCCCC2)cc1)c1ccccc1Cl | -33.9% (inactive)
CN(CC(=O)Nc1c(Cl)cccc1Cl)C(=O)CCCN1C(=O)c2ccccc2C1=O | 15.6% (inactive)
C=C(C)CN(CC)c1nc(N)c2c(N)nc3c(c2c1C#N)CC(=O)N3C12CC3CC(CC(C3)C1)C2 | -11.3% (inactive)
Cc1ncoc1C(=O)N1CCCC(CCC(=O)NCc2ccc(F)c(F)c2)C1 (stereo unspecified) | -31.1% (inactive)
CCOC(=O)C(C)NC(=O)c1cn(-c2ccc(OC)cc2)c(=O)c2ccccc12 (stereo unspecified) | 1.9% (inactive)
COc1cc(C(=O)NS(=O)(=O)c2ccccc2C)ccc1Cc1cn(C)c2ccc(NC(=O)OC3CCCC3)cc12 | 39.2% (active)
O=C(Cc1ccc(-c2ccccc2)cc1)Nc1ccccc1 | -1.9% (inactive)
Cc1cc(NC(=O)CSc2nc(Cc3ccc(O)cc3)c(C)[nH]2)no1 | 29.2% (inactive)
C=CCN(CC=C)C(=O)c1ccc(OC2CCN(S(=O)(=O)N(C)C)CC2)cc1 | -27.3% (inactive)
COc1ccc2nc(NCCCO)[nH]c2c1 | -28.1% (inactive)
Cc1nn(-c2ccccc2Cl)c(Cl)c1/C=N/Nc1cccc(C(=O)O)c1 | 19.9% (inactive)
CC1CN(C(=O)COC(=O)c2cc(Cl)ccc2[N+](=O)[O-])CC(C)O1 (stereo unspecified) | -25.3% (inactive)
CCn1c(C)nc2cc(NC(=O)Nc3cccc(C(C)=O)c3)ccc21 | 27.9% (active)
COc1ccccc1-n1nnnc1S(=O)(=O)Cc1ccc(Cl)cc1 | 102% (inactive)
CC(=O)[C@H]1CC[C@H]2[C@@H]3CCC4=CC(=O)CC[C@]4(C)[C@H]3CC[C@]12C | 5.4% (inactive) and -4.1% (inactive)
Cn1ncc(Cl)c1C(=O)N/N=C/c1cccc(OC2CSC2)c1 | -1.4% (inactive)
CC(CC(=O)Nc1ccc(S(=O)(=O)Nc2ncccn2)cc1)c1ccccc1 (stereo unspecified) | -22.5% (inactive)
CCOC(=O)C(=Cc1ccc(-n2ccnc2)cc1)C(=O)OCC | 45.8% (active)
CCC(=O)Nc1cc2nn(-c3ccccc3)nc2cc1Cl | -22.2% (inactive)
Cc1ccc(C)c(NC(=O)C2CC(O)CN2C(=O)OCc2ccccc2)c1 (stereo unspecified) | 4.8% (inactive)
CC(C)c1ccc2c(c1)C1Cc3ccccc3C1N2 (stereo unspecified) | -15.3% (inactive)
COc1ccc(N=C2SC(C(=O)Nc3ccc(OC)cc3)CC(=O)N2CCN2CCOCC2)cc1 (stereo unspecified) | -18.8% (inactive)
